12-LOX inh – Primary qHTS assay for inhibitors of human arachidonate 12S-lipoxygenase (ALOX12): Round 2. Polyunsaturated fatty acid lipoxygenase ALOX12 (Homo sapiens), P18054. purified 12hLO, xylenol orange hydroperoxide absorbance. actives 1.1% (n = 580,000). Potency, µM (highest dose often 108 µM), for inactives: at the highest dose activity change, negative = inhibition, hits mostly inhibitors; note: % is set by controls: 0 for no effect and ±100 for the full control effect
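Purified human 12hLO (150 nM final) in 25 mM Hepes, 0.01% Triton X-100, pH 7.0 was preincubated 15 min at room temperature with compound. Then 40 uM arachidonic acid was added, 30 min. Hydroperoxide was read by Fe-XO absorbance ratio 573/405 nm.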
VDR inh – Inhibitors of the vitamin D receptor (VDR): qHTS; AID 504847, 2011; Potency, µM, for the others: max response, negative = inhibition, usual class: inhibitors; Vitamin D3 receptor (Homo sapiens), P11473; actives 0.93% (n = 400,000); VDR-SRC2-3 peptide fluorescence polarization, 2 h; note: % is set by controls: 0 for no effect and ±100 for the full control effect
Target sequence (P11473 whole entry, looked up): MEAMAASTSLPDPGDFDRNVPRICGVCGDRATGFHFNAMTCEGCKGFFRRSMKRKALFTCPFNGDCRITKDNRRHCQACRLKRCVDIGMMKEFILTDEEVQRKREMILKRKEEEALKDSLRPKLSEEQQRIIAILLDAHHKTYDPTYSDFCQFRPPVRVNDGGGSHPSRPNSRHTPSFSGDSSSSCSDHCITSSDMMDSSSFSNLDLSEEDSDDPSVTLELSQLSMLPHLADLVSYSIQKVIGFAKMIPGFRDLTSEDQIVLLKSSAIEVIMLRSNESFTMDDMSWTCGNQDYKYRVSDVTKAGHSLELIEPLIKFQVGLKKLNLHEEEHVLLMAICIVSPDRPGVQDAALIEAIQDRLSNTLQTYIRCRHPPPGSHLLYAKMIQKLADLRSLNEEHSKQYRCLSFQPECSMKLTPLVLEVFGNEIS
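Measured by FP: displacement of SRC2-3 coactivator peptide from VDR by library compounds, following a two-hour ambient incubation.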
Glioma ERSR ind – qHTS for Inducers of the Endoplasmic Reticulum Stress Response (ERSR) in Human Glioma: qHTS | U87-MG GRP78 promoter luciferase reporter, 16 h | actives 0.02% (n = 420,000) | Potency, µM, inactives show at the top dose activation, actives largely listed as activators | AID 602332, 2012; note: series mostly up to about 76 µM; % of control where 0% means no effect; nearly all actives have a fitted effect of over 35% in size
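Stably transfected U87-MG human glioma cells carrying a GRP78-based luminescent sensor were seeded at 1000 cells/well, pin-dosed with compounds and incubated 16 h. Luciferase reagent was then added, and end-point luminescence was read after 10 min at room temperature.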
G9a block – qHTS Assay for Inhibitors of Histone Lysine Methyltransferase G9a; Histone-lysine N-methyltransferase EHMT2 (Homo sapiens), Q96KQ7; G9a H3K9 monomethylation, AlphaScreen, 2 h; Potency, µM (highest dose often 102 µM), without a hit: at the top dose activity, negative = inhibition, most hits filed as inhibitors; actives 8.8% (n = 350,000); AID 504332, 2011; note: % is set by controls: 0 for no effect and ±100 for the full control effect; nearly all actives have a fitted effect of over 75% in size
Target sequence (Q96KQ7 913-1193 limits assumed): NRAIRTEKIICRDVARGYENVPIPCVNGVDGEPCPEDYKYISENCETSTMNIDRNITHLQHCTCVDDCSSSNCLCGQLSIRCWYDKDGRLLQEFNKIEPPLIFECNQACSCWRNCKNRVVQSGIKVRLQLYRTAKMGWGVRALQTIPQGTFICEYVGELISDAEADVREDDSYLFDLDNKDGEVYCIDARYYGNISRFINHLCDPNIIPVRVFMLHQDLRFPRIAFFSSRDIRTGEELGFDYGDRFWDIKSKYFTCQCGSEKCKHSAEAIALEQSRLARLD
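Methyltransferase reactions run at room temperature for 2 h (20 nM enzyme, 500 nM biotin-H3K9 peptide, 20 uM SAM) after a 15 min compound preincubation; product detected by AlphaScreen beads and anti-H3K9me1 antibody.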
Sfp inh – qHTS Assay for Inhibitors of Bacillus subtilis Sfp phosphopantetheinyl transferase (PPTase) | Biochemical Sfp PPTase activity, qHTS | 4'-phosphopantetheinyl transferase ffp (Bacillus subtilis), Q9F4F7 | actives 3.5% (n = 310,000) | AID 1490, 2009 | Potency, µM, for inactives: largest response in the series, negative = inhibition, usual class: inhibitors;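 note: the enzyme is Sfp with the accession as filed and its product quenches rhodamine fluorescence; 0% = enzyme reaction without inhibitor and -100% = no enzyme wells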
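With Hepes-Na pH 7.6 buffer containing 10 mM MgCl2, Sfp (15 nM) modified BHQ-2-YbbR (12.5 uM) using rhodamine-CoA (5 uM). Two reads 30 minutes apart at 525/598 nm yielded each well's rate.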
Starred values were filed as active, the others as inactive; ? = inconclusive; nt = not tested or not shown; ! = not active in a repeat; [ ] = another dose, or the depositor's remark. This excerpt belongs to a sample that is enriched for hits. Calls come from the whole dose curve; as a rule, active = well fitted curve in the direction sought with a large enough effect; inconclusive = small, poorly fitted or top-dose-only effect, or another doubt; inactive = no such curve, though single readings can be large; an effect the other way counts as inactive or inconclusive. Potency is the fitted concentration of half-maximal effect.

SMILES	12-LOX inh	VDR inh	Glioma ERSR ind	G9a block	Sfp inh
COc1ccc(CNCCc2ccc3c(c2)OCO3)cc1Br	0.0%	-9.3%	-8.9%	5.01µM*	?
O=C(CNC(=O)c1cccs1)NCC(=O)OCC(=O)c1ccc([N+](=O)[O-])cc1	-5.8%	-6.8%	1.5%	44.7µM*	?
CN1CCN(c2ccc(NC=C(C#N)C#N)cc2)CC1	6.1%	nt	nt	nt	nt
S=C(S)N1CCCC1	?	20µM*!	-7.3%	0.708µM*	5.62µM*
O=C(c1ccc(F)cc1)N1CCC(N2CCCCCC2)CC1	-1.7%	-4.9%	-3.4%	17.8µM*	?
O=C1NC[C@H]2CN(Cc3nccs3)CCN12	45.4%[176 µM]	nt	nt	nt	nt
Cc1ccc(N2C(=O)NC(=O)/C(=C\c3ccc([N+](=O)[O-])o3)C2=O)cc1	nt	nt	nt	6.31µM*	?
O=C1NC2(CCN(Cc3ccccn3)C2)Oc2ccccc21 (stereo not drawn)	101.0%[176 µM]	nt	nt	nt	nt
Cn1cccc1/C=C1\C(=O)NC(=O)N(CCC2=CCCCC2)C1=O	-27.7%	-0.1%	-1.1%	-5.9%[59 µM]	3.3%
CCCNC(=O)N1[C@H]2CC[C@@H]1c1cnc(-c3ccccc3)nc1C2	31.2%	nt	nt	nt	nt
CN(C)Cc1cn(C[C@H]2C[C@@H]3CCN2C[C@@H]3C(=O)NC2CC2)nn1	2.9%[176 µM]	nt	nt	nt	nt
Nc1nc(N2CC3CCC(C2)N3CC(F)(F)F)c2[nH]cnc2n1	-4.3%[6.33 µM]	nt	nt	nt	nt
CSc1cccc(NC(=O)NC[C@H]2C[C@@H]3CCN2C[C@@H]3CN2CCSCC2)c1	31.8%[176 µM]	nt	nt	nt	nt
Cc1c(N=Nc2c(O)[nH]c(=S)[nH]c2=O)c(=O)n(-c2ccccc2)n1C	-15.0%	-25.3%	-4.4%	2µM*	44.7µM*
O=C1NC(=O)C(=Cc2ccc(Cl)cc2)C(=O)N1	39.8µM*	nt	nt	nt	nt
C=C[C@H]1CN2CC[C@H]1C[C@@H]2CNC(=O)Nc1ccc(C(C)(C)C)cc1	35.6%[176 µM]	nt	nt	nt	nt
Oc1ccccc1O	?	-22.1%	?	1.78µM*	nt
O=C1NC(=O)C(=Cc2ccc(N3CCOCC3)o2)C(=O)N1	-11.1%	3.2%	-0.5%	?	-18.7%
CCN(CC)c1ccc(C=C2C(=O)N(C)C(=S)N(C)C2=O)o1	-19.0%	-6.2%	0.1%	20µM*	-17.1%
Clc1ccc(Cl)c(-c2ccc(CNC3CN4CCC3CC4)o2)c1 (stereo not drawn)	8.91µM*	nt	nt	nt	nt
CC(=O)OCC1=C(C(=O)O)N2C(=O)C(NC(=O)CCCC(N)C(=O)O)C2SC1 (stereo not drawn)	nt	?	-3.8%	7.8%[2.33 µM]	-11.2%
Nc1c(Br)cc2c3c(cccc13)-c1ccccc1-2	-29.5%	28.2µM*	-0.2%	nt	nt
c1ccc(C[n+]2ccccc2)cc1	-17.0%	-16.7%	-0.6%	16.0%[2.33 µM]	nt
CSc1cccc(NC(=O)NC[C@H]2C[C@@H]3CCN2C[C@@H]3CN2CCN(c3ccccc3)CC2)c1	73.8%	nt	nt	nt	nt
CC(C)c1cccc(O)c(=O)c1	14.1µM*!	?	-3.1%	11.2µM*!	56.2µM*!
SMILES	12-LOX inh	VDR inh	Glioma ERSR ind	G9a block	Sfp inh
CC(C)(C)NC(=S)/N=C(\N)N[N+](=O)[O-]	0.0%	-18.2%	1.7%	22.4µM*	?
COc1cccc(CN2CC[C@@H]3CN(S(C)(=O)=O)[C@@H]3C2)n1	13.3%	nt	nt	nt	nt
Clc1ccc(N2CCN(Cc3ccccc3Cl)CC2)cc1	?	2.2%	0.0%	25.1µM*	-26.2%
O=C(c1ccn[nH]1)N1[C@H]2CC[C@@H]1c1cnc(-c3ccccc3)nc1C2	48.5%	nt	nt	nt	nt
O=C1NC2(CCCN(Cc3ccccn3)C2)Oc2ccccc21 (stereo not drawn)	75.2%[176 µM]	nt	nt	nt	nt
Cn1c(O)c(C(=Nc2ccccc2)SCc2ccccc2Cl)c(=O)n(C)c1=O	?	-0.9%	-5.9%	nt	39.8µM*
Cc1cc(C)cc(N2C(=O)/C(=C\c3ccc(N4CCN(C)CC4)o3)C(=O)NC2=S)c1	?	-3.3%	2.7%	?	-0.8%
CC(=O)C(Sc1ncnc2c1nnn2-c1ccc(F)cc1)C(=O)N(C)C (stereo not drawn)	?	50.1µM*	3.8%	?	10µM*
C=CCn1c(O)c(N=Nc2c(C)n(C)n(-c3ccccc3)c2=O)c(=O)[nH]c1=S	?	?	-5.4%	0.794µM*	20µM*
Cc1cccc(N2C(=O)NC(=O)/C(=C/c3ccc(-c4ccc(C(=O)O)c(Cl)c4)o3)C2=O)c1	nt	nt	nt	10µM*	44.7µM*
COc1ccc(N2C(=O)NC(=O)/C(=C/c3ccc([N+](=O)[O-])s3)C2=O)cc1	-73.2%	39.8µM*	-0.1%	8.91µM*	25.1µM*
COc1cc2c(cc1OCc1ccccc1)N(C(=O)c1ccccc1OC)CC21CCN(C)CC1	-6.1%	nt	nt	nt	nt
C=CCN1CCC23c4c5ccc(O)c4OC2/C(=N/N=C2\CCC4(O)C6Cc7ccc(O)c8c7C4(CCN6CC=C)C2O8)CCC3(O)C1C5 (stereo not drawn)	36.8%	-11.9%	-1.6%	25.1µM*	-9.1%
C=C(C)Cn1c(-c2cccs2)n[nH]c1=S	?	-22.0%	-1.7%	14.1µM*	-15.5%
CCOc1ccc(CN(CCc2ccc3c(c2)OCO3)Cc2ccc(CC)cc2)cc1	?	-18.6%	-3.9%	?	nt
CCOc1ccc(N)cc1	396.1%	-1.0%	-0.7%	nt	nt
CCCn1ncc(C(=O)N[C@H]2COC[C@H]2Cc2cc(C)no2)c1C	8.3%	nt	nt	nt	nt
CC[n+]1c(-c2ccccc2)c2cc(N)ccc2c2ccc(N)cc21	?	6.31µM*	-6.9%	12.6µM*	?
COc1ccc(C(=O)NC(=S)NNC(=O)c2cccnc2)cc1	?	-0.4%	-1.3%	?	6.1%
CCN(CC)c1ccc(/C=C/[N+](=O)[O-])cc1	?	17.8µM*	0.3%	44.7µM*	?
COc1ccc(NC(=O)CCc2nc(C3=CCN(Cc4cccc(Cl)c4)CC3)no2)cc1OC	?	5.4%	-2.7%	28.2µM*	nt
CC(Nc1ccc([N+](=O)[O-])c2cnccc12)c1ccc(F)cc1 (stereo not drawn)	5.8%	nt	nt	nt	nt
C=C(C)Cn1c(-c2cccc([N+](=O)[O-])c2)n[nH]c1=S	?	-5.7%	-4.9%	12.6µM*	-14.6%

Bioassay records deposited in PubChem BioAssay by National Center for Advancing Translational Sciences (NCATS).
